Screens (PubChem BioAssay)
GLP1R inv ag = inverse agonists of human GLP-1 receptor; HEK293 GLP-1R CRE-luciferase, luminescence, 24 h; GLP-1R form is constitutively active; AID 624417; Potency, µM (titrated, usually from 38.3 µM), inactives show at the top dose activity change, negative = inhibition, actives largely listed as inhibitors; P43220; 410,000 compounds, 1.6% hits; further: on the % scale 0 is the no-effect control and ±100 the full control effect; nearly all actives have a fitted effect of over 55% in size
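HEK293 cells stably co-expressing a cAMP-responsive luciferase reporter and constitutively active GLP-1R were seeded, incubated 12 h, then exposed to compounds for 24 h at 37 C. Luminescence was read 12 min after detection reagent; inverse agonists lower signal.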
GLP1R cytotox = cytotoxicity counter-screen for GLP-1 receptor inverse agonists; HEK293 cAMP-luciferase reporter cells, luminescence, 24 h; Potency, µM (series often up to 38.3 µM), without a hit: at the highest dose activity change, negative = inhibition, usual class: inhibitors; 410,000 compounds, 0.13% hits; AID 624418;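 further: loss of luciferase light is scored as toxicity; on the % scale 0 is the no-effect control and ±100 the full control effect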
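Here, cytotoxicity is scored as loss of luminescence. The MLSMR collection was tested on cells seeded in medium containing 10% Nu serum, with a 24 hr compound exposure preceded by 12 hours of culture.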
GLP-1R agonist = activates the human GLP-1 receptor | Potency, µM (series often up to 45.6 µM), without a hit: at the top dose activation, usual class: activators | 380,000 compounds, 0.007% hits | AID 624172 | HEK293 GLP-1R CRE-luciferase, luminescence, 4-6 h; cells express a hypersensitive GLP-1R form | P43220; further: % of control where 0% means no effect
PTHR1 ag = activates the human parathyroid hormone receptor PTHR1. 410,000 compounds, 0.075% hits. HEK293 GP2 PTHR1 cells, GloSensor cAMP luminescence, 1 h. Q03431. AID 743266. Potency, µM (titrated, usually from 115 µM), for inactives: top-dose activation, usual class: activators; further: nearly all actives have a fitted effect of over 55% in size
Target sequence (Q03431 whole entry, looked up): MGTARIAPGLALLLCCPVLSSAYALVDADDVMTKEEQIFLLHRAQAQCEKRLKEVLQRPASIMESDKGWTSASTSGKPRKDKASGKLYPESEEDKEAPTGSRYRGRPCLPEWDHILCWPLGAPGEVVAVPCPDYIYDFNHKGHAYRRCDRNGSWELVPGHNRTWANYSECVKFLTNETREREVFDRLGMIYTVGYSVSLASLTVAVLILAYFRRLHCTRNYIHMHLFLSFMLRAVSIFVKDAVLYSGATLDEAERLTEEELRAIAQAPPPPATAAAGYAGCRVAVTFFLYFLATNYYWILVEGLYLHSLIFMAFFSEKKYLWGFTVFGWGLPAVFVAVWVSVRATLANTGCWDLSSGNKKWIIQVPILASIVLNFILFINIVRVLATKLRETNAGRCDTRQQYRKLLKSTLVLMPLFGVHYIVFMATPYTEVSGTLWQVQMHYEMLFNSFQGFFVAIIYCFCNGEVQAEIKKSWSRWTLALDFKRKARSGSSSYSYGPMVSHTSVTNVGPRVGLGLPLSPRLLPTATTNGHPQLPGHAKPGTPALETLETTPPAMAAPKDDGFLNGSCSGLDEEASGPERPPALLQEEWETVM
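HEK-293-derived GP2 cells expressing PTHR1 and a GloSensor cAMP reporter, 3,000/well, plated overnight, given luciferin plus IBMX (each 0.5 mM as added) for 1 h at 37 °C, then compound for 1 h at 37 °C. Luminescence was read after 15 min at room temperature.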
* hit, by the source's call; i = inactive; ? = inconclusive; . = no result given; [ ] = another dose, or the depositor's remark. Sampled rows, rich in hits. Any-hit rate of the full collection: about 1.7%. The call rests on the fitted dose curve; in most records, active means well fitted curve in the direction sought with a large enough effect; inconclusive means small, poorly fitted or top-dose-only effect, or another doubt; inactive means no such curve, though single readings can be large; an effect the other way counts as inactive or inconclusive. Potency means the concentration at half of the fitted maximal effect.

SMILES	GLP1R inv ag	GLP1R cytotox	GLP-1R agonist	PTHR1 ag
CC1(C(=O)Nc2cccc3c2CCCC3)CCN1C(=O)CCC1CCCC1 (stereo not given)	11µM*	-2%	23%	-46%
CCOC(=O)c1cccc(Nc2c3c(nc4ccccc24)CCC3)c1	?	10µM*	.	-18%
C=CCn1c(SCC(=O)Nc2c(C)n(C)n(-c3ccccc3)c2=O)nc2sc(C)c(C)c2c1=O	4%	-3%	10%	i
Cc1ccc(Cn2c(-c3ccccc3)nc3ccccc32)cc1	?	17%	.	-38%
Cc1cccc(C)c1N(CC(=O)Nc1cc(Cl)ccc1Oc1ccccc1)S(C)(=O)=O	4.5µM*	-16%	-4%	-20%[57.5 µM]
CC(=NNc1ccc2ccccc2n1)c1ccccc1O	2.8µM*	?	-21%	-29%
CCCC[C@@H]1CNC(=S)N1CCc1cccc2ccccc12	3.5µM*	-1%	20%	-25%
CCCC(=NC(C)CC)C1=C(O)CC(c2ccccc2)CC1=O (stereo not given)	10µM*	8%	10%	-6%
CO/N=C\CC(=O)Nc1ccc(Cl)c(Cl)c1	3.2µM*	-19%	5%	-14%
Cc1cccc(C)c1NC(=O)CCCn1c(=O)c2cccn2c2ccccc21	3%	-4%	.	i
CCSc1ncc(Cl)c(C(=O)Nc2ccc(S(=O)(=O)Nc3nccc(C)n3)cc2)n1	8%	0%	.	i
CC(C(=O)N1CCCC1)N1CCN(S(=O)(=O)c2ccc(OC(F)(F)F)cc2)CC1 (stereo not given)	-14%	0%	0%	i
COCCNc1nc(NCC2CCCCC2)c2sc(-c3ccccc3)cc2n1	?	?	-2%	-21%
CC(C)NCCOCCSc1ccc(Cl)cc1	13µM*	-5%	-5%	-16%
N#CC(c1cccc(Cl)c1)c1ccc2c(C(F)(F)F)cc(C(F)(F)F)nc2n1 (stereo not given)	3.2µM*	-27%	-24%	-12%
CSc1ccccc1NC(=O)C1(C)CCN1C(=O)CCC1CCCC1 (stereo not given)	?	2%	12%	i
O=C(CCl)N(Cc1cc(=O)[nH]c2ccccc12)c1ccccc1	2.8µM*	?	-8%	-39%
CC(=O)c1ccc(NS(=O)(=O)c2ccc3[nH]c(=O)[nH]c3c2)cc1	6%	17%	.	12%
CCOC(=O)c1nc(C)nc(Sc2n[nH]c(-c3cc(Cl)cc(Cl)c3)n2)c1C	19%	-2%	0%	-28%
COC(=O)N/N=C/c1cn(Cc2ccccc2F)c2ccccc12	?	1%	5%	i
CC[C@H]1OC(=O)[C@H](C)[C@@H](O[C@H]2C[C@@](C)(OC)[C@@H](O)[C@H](C)O2)[C@H](C)[C@@H](O[C@@H]2O[C@H](C)C[C@H](N(C)C)[C@H]2O)[C@](C)(O)C[C@H](C)C(=NOCOCCOC)[C@H](C)[C@@H](O)[C@]1(C)O	.	.	5%	.
COc1ccccc1C(=O)NNC(=O)c1nn(Cc2ccccc2)c(=O)c2ccccc12	?	10µM*	10%	i
COCCNC(=S)N/N=C(\C)c1ccc(O)cc1	-21%	?	5%	i
CCc1cc(C(=O)N2CCc3c([nH]c4ccccc34)C2c2ccc(OC)cc2F)no1 (stereo not given)	?	1%	10%	-3%
COc1cc(-c2nnc(CSc3nnc(Nc4ccc(C(C)C)cc4)s3)o2)cc(OC)c1OC	?	11µM*	11%	-6%
SMILES	GLP1R inv ag	GLP1R cytotox	GLP-1R agonist	PTHR1 ag
NC[C@@H]1O[C@@H](O[C@H]2[C@@H](O)[C@H](O[C@@H]3[C@@H](O)[C@@H](N)C[C@H](N)[C@H]3O[C@H]3O[C@H](CN)[C@@H](O)[C@@H](O)[C@H]3N)O[C@H]2CO)[C@H](N)[C@@H](O)[C@@H]1O	.	.	-2%	.
Cc1cc2oc(C(=O)Nc3cccc(-c4nc5ccccc5o4)c3)c(C)c2cc1C	13%	2%	.	i
CCOc1ccccc1C(=O)N(Cc1ccc(N(C)C)cc1)Cc1ccco1	?	10%	.	-12%
COC(=O)c1sccc1S(=O)(=O)N(CC(=O)Nc1ccccc1F)c1ccccc1	-21%	-1%	.	-29%
c1ccc(CN2CCC(Nc3nc(-c4ccccc4)nc4ccccc34)CC2)cc1	5µM*	?	-29%	i
CC(C)(C)N1C(=O)[C@H]2[C@@H](c3ccc(Br)cc3)N3C(=O)N(c4cccc(F)c4)C(=O)[C@@]3(Cc3ccccc3)[C@H]2C1=O	?	11%	0%	-5%
O=C(N/N=C/c1ccccn1)c1cc(-c2ccccc2)nc2ccccc12	?	5µM*	-5%	-58%
COc1ccccc1NC(=O)N1CCN(c2nnc(C)c3c(C)n(-c4ccccc4)nc23)CC1	-12%	-6%	-2%	-17%
CCCCCc1ccc(OCCOCCn2c[n+](C)c3ccccc32)c(CCCCC)c1	?	?	4%	-48%
Cc1ccc(C)c(NC(=O)CSc2nncn3c2cc2sccc23)c1	6%	3%	.	i
COc1cc(C(=O)NCC(c2cccs2)N2CCOCC2)cc(Br)c1OCc1ccccc1 (stereo not given)	6.3µM*	-20%	7%	i
CCc1ccc(N2CCn3c2nc2c3c(=O)n(CCc3ccccc3)c(=O)n2C)cc1	-8%	6%	.	50µM*
O=C1CC(=O)N(CCNc2ncc(C(F)(F)F)cc2Cl)C(=O)N1	0%	17%	-25%	i
COc1ccc(C(=O)NNC(=O)OC(C)(C)C)cc1	1%	3%	3%	i
Cc1cccc2c1-c1sc(C(=O)NCCc3ccc(Cl)cc3)cc1CO2	?	11%	.	-10%
COC(=O)c1c(SCC(=O)Nc2ccccc2OC)[nH]c2ccccc2c1=O	?	-11%	.	i
CCC(C)NCCCOc1ccc(Cl)cc1C(C)(C)C (stereo not given)	-10%	63%	-13%	-16%
CCCCCNC(=O)C(CCc1ccccc1)n1c(=O)c(-c2cc3ccccc3[nH]2)nc2ccccc21 (stereo not given)	3.5µM*	388%	.	i
CSc1cccc(NC(=O)N2CCN(S(=O)(=O)c3ccc4c(ccn4C)c3)CC2)c1	-34%	1%	7%	i
Cc1cccc(NC(=O)C(=O)NCC(c2cccnc2)N2CCc3ccccc3C2)c1C (stereo not given)	-8%	-6%	.	-18%
CCN(CC)S(=O)(=O)c1cccc(C(=O)Nc2nc3cc4c(cc3s2)OCCO4)c1	11µM*	-29%	-10%	-30%[57.5 µM]
O=C(c1ccc([N+](=O)[O-])cc1)N1c2ncnn2C2(CCCCC2)[C@@H]2CCCC[C@@H]21	5%	6%	.	-22%
Cc1nn(Cc2c(F)c(F)c(F)c(F)c2F)c(C)c1NC(=O)c1ccc(COc2ccccc2Cl)o1	10µM*	-7%	-3%	-10%
COc1ccc(-n2c(C)cc(C(=O)Cn3c(NCCO)nc4ccccc43)c2C)cc1	10µM*	-30%	7%	i
O=C1c2ccccc2C2(c3ccccc3)NCCCN12 (stereo not given)	19%	4%	1%	-9%
